Consider 21 compounds from PubChem BioAssay (NCATS).

Structures are written as SMILES. Results filed as inconclusive are left out. A call without a number means that no potency is given here. The source made the active and inactive calls. Calls come from the whole dose curve; as a rule, active = well fitted inhibition curve with a large enough effect; inconclusive = small, poorly fitted or top-dose-only effect; inactive = flat fitted curve, though single readings scatter.

Calcium and integrin-binding protein 1 (Homo sapiens), sequence (Q99828 whole entry, looked up): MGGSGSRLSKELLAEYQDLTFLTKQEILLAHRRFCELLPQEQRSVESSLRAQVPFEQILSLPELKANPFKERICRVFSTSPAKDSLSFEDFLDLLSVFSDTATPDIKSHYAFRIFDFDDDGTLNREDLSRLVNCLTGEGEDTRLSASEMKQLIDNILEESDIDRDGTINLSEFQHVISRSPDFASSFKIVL

The target of this test is Calcium and integrin-binding protein 1 (Homo sapiens) (UniProt Q99828). Description: Primary qHTS for Identification of Calcium Integrin Binding Protein 1 (CIB1) Competitor (AID 1508620).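 Note: GST tagged CIB1 binding a fluorescein labelled alphaIIb integrin peptide tracer; top concentration of the series differs between compounds.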 The settings on record: CIB1-GST / FITC-alphaIIb peptide fluorescence polarization; series mostly up to 114 µM. Put shortly:
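CIB1-GST (1 uM final) and compound incubated 15 min at room temperature before adding FITC-alphaIIb peptide tracer (100 nM final). Competition for binding read by fluorescence polarization (ex 480, em 540) after another 15 min at room temperature.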
Background: qHTS replaces the single test concentration by a dilution series.
Regarding `CCCCNC(=O)NS(=O)(=O)c1ccc(N)cc1`, the Potency result is “inactive”.

For `CCN(CC)CCOC(=O)C1(c2ccccc2)CCCC1`, the Potency result was “inactive”.

Regarding `O=C(O)c1ccc(S(=O)(=O)N(Cl)Cl)cc1`, the Potency result was “inactive”.

On to `CC(=O)Nc1ccc(OC(=O)c2ccccc2OC(C)=O)cc1`, for which the Potency result is “inactive”.

Take `C[N+]12CCC(CC1)C(OC(=O)C(O)(c1ccccc1)c1ccccc1)C2` (stereo unspecified): the Potency result is “inactive”.

Regarding `COc1cc(NS(=O)(=O)c2ccc(N)cc2)ncn1`, the Potency entry was “inactive”.

Consider `C[C@@H](O)[C@H]1C(=O)N2C(C(=O)O)=C([C@H]3CCCO3)S[C@H]12`, for which the Potency entry was “inactive”.

`CCCCCCCCOc1ccc(C(=O)c2ccccc2)c(O)c1`: the Potency entry is “inactive”.

Turning to `CCCc1ncc(C[n+]2ccccc2C)c(N)n1`, the Potency result is “inactive”.

Take `CC(=O)N[C@@H](CCC(=O)O)C(=O)O`: the Potency entry is “inactive”.

As to `CCN1CCN(C(=O)N[C@@H](C(=O)N[C@@H]2C(=O)N3C(C(=O)O)=C(CSc4nnnn4C)CS[C@H]23)c2ccc(O)cc2)C(=O)C1=O`, the Potency entry was “inactive”.

Take `N#CCC(=O)NN`: the Potency entry is “inactive”.

Take `CC(C)Nc1cccnc1N1CCN(C(=O)c2cc3cc(NS(C)(=O)=O)ccc3[nH]2)CC1`: the Potency result was “inactive”.

As for `Cc1ccc(S(=O)(=O)NC(=O)NC2CCCC2)cc1`, the Potency entry is “inactive”.

As for `Nc1ccc(C(=O)NCC(=O)O)cc1`, the Potency result was “inactive”.

For the compound `O=[N+]([O-])c1ccc(/C=N\O)o1`, the Potency entry is “inactive”.

In the case of `CCCN(CCC)S(=O)(=O)c1ccc(C(=O)O)cc1`, the Potency entry was “inactive”.

Regarding `O=C(O)P(=O)(O)O`, the Potency entry was “inactive”.

On to `CC1CCc2c(N3CCC(O)CC3)c(F)cc3c(=O)c(C(=O)O)cn1c23` (stereo unspecified), for which the Potency result was “inactive”.

Turning to `C/C=C/c1ccc(O)c(OC)c1`, the Potency entry is “inactive”.

In the case of `Cc1cccc(C)c1NC(=O)c1ccccc1C(=O)O`, the Potency result is “inactive”.
